Screens (PubChem BioAssay)
The list is not random: actives were taken first. Their share in the collection is about 13%.
Shiga toxin inh = inhibitors of Shiga toxin in Vero cells; AID 2315; inhibition, % at 38.7 µM; Vero cells, Shiga toxin protein synthesis inhibition reporter; 290,000 compounds, 9.2% hits; in the data active means inhibition mostly above about 28%, no sharp cut-off; inactive means mostly below about 43%
Marburg entry inh = blocks Marburg virus binding to or entry into cells; 300,000 compounds, 1.8% hits; Marburg virus pseudotyped entry inhibition, cell reporter; Potency, µM (series often up to 37.8 µM), most hits filed as inhibitors; calls by dose curve; tested in HEK293 cells
Lassa entry inh = inhibitors of Lassa virus binding or cell entry; Lassa virus pseudotype entry inhibition, cell reporter; Potency, µM (highest dose often 37.9 µM), most hits filed as inhibitors; 300,000 compounds, 1.2% hits; AID 540256; calls by dose curve; tested in HEK293 cells; further: nearly all actives have a fitted effect of over 50% in size
CHX counter = counter-screen hit for Shiga toxin inhibitors, cycloheximide | cell reporter, cycloheximide protein synthesis inhibition counterscreen | max response, % | 300,000 compounds, 12% hits; in the data active means max response mostly above about 13%, no sharp cut-off; inactive means mostly below about 14%; further: read at 38.3 µM for the half of the compounds with a filed dose
HCV inhibitor = HCV inhibition; Huh7.5.1 HCVcc-Cre infection, luciferase reporter, 44 h; Potency, µM (doses to about 41.8 µM), most hits filed as inhibitors; 340,000 compounds, 3.4% hits; AID 651820; active means well fitted inhibition curve with a large enough effect; inconclusive means small, poorly fitted or top-dose-only effect, or another doubt; inactive means no such curve, though single readings can be large or run the other way
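Reporter virus HCVcc-Cre (~0.5 moi) infects cells exposed to compound; seeding density 1,000 cells/well with 4 h settling beforehand. Luminescence, 15 sec read, taken 44 h post-infection following a 15 min RT substrate incubation.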
FMDV antiviral = blocks foot and mouth disease virus. Potency, µM (titrated, usually from 57.9 µM), usual class: inhibitors. AID 1159524. FMDV antiviral cell-based qHTS. 410,000 compounds, 1.2% hits; calls by dose curve; tested in HEK293T cells; further: read-out not given here; nearly all actives have a fitted effect of over 45% in size
Each line names hits and unclear results; the compound was inactive in the other large screens.

Cc1cc(Cn2nc(-c3ccccc3)cc2C(=O)NCc2cccc(C(F)(F)F)c2)on1	HCV inhibitor inconclusive (no result: Shiga toxin inh, Marburg entry inh, Lassa entry inh, CHX counter)
C[C@H](CCC(=O)O)C[C@H](C)C[C@H](C)C(=O)/C=C(\O)[C@H](C)C[C@H](C)C/C=C/[C@@H](C)[C@@H](O)[C@@H](C)[C@@H](O)C[C@@H]1CC[C@@](C)(C2CC[C@@](C)([C@@H](C)O)O2)O1 (some centres undefined)	none (no result: Marburg entry inh, Lassa entry inh, HCV inhibitor, FMDV antiviral)
Cc1ccc(NC(=O)/C=C/c2ccc(C)o2)c(C)c1	Marburg entry inh inconclusive (no result: Shiga toxin inh, CHX counter, HCV inhibitor)
CCOC(=O)Cn1c(S(=O)(=O)Cc2ccc(Cl)cc2)nc(-c2ccccc2)c1-c1ccccc1	Marburg entry inh inconclusive, Lassa entry inh inconclusive, HCV inhibitor 35µM
CCn1ccnc1CN(C)Cc1nc(CCC(C)C)no1	Marburg entry inh inconclusive
O=C(Nc1cccc(S(=O)(=O)N2CCCCC2)c1)c1ccc([N+](=O)[O-])o1	CHX counter 28.8, HCV inhibitor inconclusive (no result: Marburg entry inh, Lassa entry inh)
COc1ccccc1NC(=O)N1CCOCC1	none
O=C(CCc1ccc(S(=O)(=O)N2CCOCC2)cc1)Nc1nc(COc2ccccc2)cs1	Marburg entry inh 21µM, HCV inhibitor inconclusive, FMDV antiviral 14µM
COc1ccc(C/C(C)=N/NC(=S)Nc2ccccc2F)cc1	Shiga toxin inh 91.1, Lassa entry inh inconclusive, CHX counter 54.4
CC(C)/C=N/Nc1nc(-c2ccc(Br)cc2)cs1	Shiga toxin inh 54.4, Marburg entry inh inconclusive, CHX counter 31.3
Nc1ccc(N=Nc2ccccc2)cc1	Shiga toxin inh 69, Marburg entry inh inconclusive, Lassa entry inh inconclusive, CHX counter 41
Cc1nn(CCOc2ccccc2)c(=O)n1-c1cccc(F)c1	none
Fc1ccc(-c2[nH]ncc2-c2nnnn2-c2ccccc2)c(F)c1	none
COc1cccc(NC(=O)C2CC(=O)n3cnnc3S2)c1 (centres undefined)	none
O=C(COc1ccc(OCc2ccccc2)cc1)NC1CCOC1=O (centres undefined)	none
Cc1ccccc1-c1nnc(-c2cccs2)o1	Shiga toxin inh 85, CHX counter 58 (no result: Marburg entry inh, Lassa entry inh)
Cc1sc(NC(=O)/C=C/c2ccco2)c(C(=O)O)c1C	Marburg entry inh inconclusive, Lassa entry inh inconclusive, CHX counter 25
O=C(O)c1ccc(Sc2nnnn2-c2ccccc2)c([N+](=O)[O-])c1	none
O=C(N/N=C/c1cccc(F)c1)c1c(O)c2c([nH]c1=O)CCCC2	Shiga toxin inh 35.9, Marburg entry inh inconclusive, Lassa entry inh inconclusive, CHX counter 25.8
COc1cccc(N2C(=O)CC(N3CCc4ccccc43)C2=O)c1 (centres undefined)	Shiga toxin inh 35, CHX counter 24
O=C(CCc1ccccn1)N1CCCC(N2CCN(c3ccc(F)cc3)CC2)C1 (centres undefined)	FMDV antiviral inconclusive
Cc1ccc(NC(=O)N/C=C/c2ccco2)cc1C	none
Cc1cccc(-n2cc(CN(C)Cc3nccn3C)c(-c3cccc(F)c3)n2)c1	HCV inhibitor inconclusive (no result: Marburg entry inh, Lassa entry inh)
COC(=O)C1=C(C)N(Cc2ccccc2)C(=NCc2ccc(OC)cc2)NC1c1cccc(F)c1 (centres undefined)	none (no result: Shiga toxin inh, Lassa entry inh, CHX counter, HCV inhibitor, FMDV antiviral)
Cc1ccc(C(=O)NC2CCCC2)cc1S(=O)(=O)N1CCCCC1	Lassa entry inh inconclusive, HCV inhibitor inconclusive
COc1ccc(C(c2nnnn2-c2ccc3c(c2)OCCO3)N2CCN(C/C=C/c3ccccc3)CC2)cc1 (centres undefined)	none (no result: Shiga toxin inh, Marburg entry inh, Lassa entry inh, CHX counter, HCV inhibitor)
Cc1ccc(NC(=O)COC(=O)c2ccc(-n3cnnn3)cc2)c(Br)c1	none (no result: Shiga toxin inh, Marburg entry inh, Lassa entry inh, CHX counter)
CC(=O)Nc1ccc(-c2nc3ccc(NC(C)=O)cc3o2)cc1	Shiga toxin inh 79, CHX counter 34 (no result: Marburg entry inh, Lassa entry inh)
COc1ccc(S(=O)(=O)CCC(=O)Nc2ccc(OC)cc2OC)cc1	none
CC1(c2nnnn2Cc2ccccc2)CCC(=O)N1C1CC1 (centres undefined)	none (no result: Shiga toxin inh, Marburg entry inh, Lassa entry inh, CHX counter, HCV inhibitor)
COc1ccc(/C=N\NC(=O)c2sccc2C)cc1Cn1nc(C)cc1C	Shiga toxin inh 104.5, CHX counter 42.3, HCV inhibitor inconclusive (no result: Marburg entry inh, Lassa entry inh)
COc1ccc(-n2nc(C(=O)NCC(=O)NCC3COc4ccccc4O3)c3ccccc3c2=O)cc1OC (centres undefined)	Marburg entry inh inconclusive
COc1ccc(-c2cc(-c3cc(F)ccc3O)[nH]n2)cc1OC	Shiga toxin inh 78.1, Marburg entry inh inconclusive, CHX counter 37.7, HCV inhibitor inconclusive
Cc1ccc(-c2csc(NC(=S)NC(=O)c3cc4ccccc4o3)n2)cc1	none
O=C(/C=C/c1ccccc1[N+](=O)[O-])NCc1ccc(Cl)cc1	none
O=C1NC(=O)[C@]2(Cc3ccccc3N3CCN(c4ccccc4)CC32)C(=O)N1c1ccccc1 (some centres undefined)	Shiga toxin inh 76, CHX counter 25
O=C(COC(=O)c1c2c(nc3ccccc13)CCCC2)Nc1ccc2c(c1)OCO2	Marburg entry inh inconclusive, Lassa entry inh inconclusive, HCV inhibitor 5.62µM
CCOc1ccccc1CNC(=O)CN1C(=O)CCc2cc(S(=O)(=O)N3CCCCC3)ccc21	none (no result: Shiga toxin inh, Marburg entry inh, CHX counter, HCV inhibitor)
C[N+](C)(C)CC1CCCC(C[N+](C)(C)C)C1=O (centres undefined)	Marburg entry inh 10µM, Lassa entry inh inconclusive, HCV inhibitor 2.2µM, FMDV antiviral inconclusive (no result: Shiga toxin inh, CHX counter)
Cc1cccc(-n2c(SCC(=O)Nc3nonc3C)nnc2-c2ccoc2C)c1	none
Cc1ccc(C(=O)Nc2ccccc2C(=O)NCc2ccco2)cc1S(=O)(=O)N1CCCCC1	Shiga toxin inh 52.3, Marburg entry inh inconclusive, CHX counter 31.2, HCV inhibitor inconclusive
Clc1cccc(-c2nc(NCCCN3CCOCC3)c3ccccc3n2)c1	HCV inhibitor inconclusive (no result: Marburg entry inh, Lassa entry inh)
COc1ccc(-c2csc(N3C(=N)SCC3=O)n2)cc1	Shiga toxin inh 163, CHX counter 49
COc1ccc(OCC(O)CN2CCN(CC(O)COc3ccc(OC)cc3)CC2)cc1 (centres undefined)	HCV inhibitor inconclusive (no result: Marburg entry inh, Lassa entry inh)
CC(=O)Nc1ccc(N/C=C/C(=O)C(C)(C)C)cc1	Shiga toxin inh 38.9, CHX counter 17.7
COc1cccc(-c2nn(-c3ccccc3)cc2CO)c1	Shiga toxin inh 60, Marburg entry inh inconclusive, CHX counter 33
Cc1ccccc1OCC(=O)OCC(=O)NCCc1ccccc1	none (no result: Shiga toxin inh, Marburg entry inh, Lassa entry inh, CHX counter)
CN(C)c1ccc(/C=C/c2nnnn2-c2ccccc2)cc1	Shiga toxin inh 108.4, Marburg entry inh inconclusive, Lassa entry inh inconclusive, CHX counter 60.6
CCCc1ccc(-c2ccc(C(=O)Oc3ccc(Br)cc3)cc2)nc1	none (no result: Shiga toxin inh, Marburg entry inh, CHX counter, HCV inhibitor)
O=C(Nc1cccc(-c2csc(Nc3ccc(Cl)cc3)n2)c1)c1cc([N+](=O)[O-])cc(C(F)(F)F)c1	HCV inhibitor inconclusive, FMDV antiviral inconclusive (no result: Marburg entry inh, Lassa entry inh)
COC(=O)c1[nH]c(C)c(/C(O)=C2\C(=O)C(=O)N(CCN3CCOCC3)C2c2cccnc2)c1C (centres undefined)	none
CCn1c(CCCOc2ccc(Cl)cc2Cl)n[nH]c1=S	Shiga toxin inh 56.8, CHX counter 21.2, HCV inhibitor inconclusive
CCCOc1ccc(CSc2n[nH]c(C)n2)cc1	Shiga toxin inh 55, Marburg entry inh inconclusive, Lassa entry inh inconclusive, CHX counter 32
CC(=O)N/N=C/c1ccccc1OCCOc1cccc(C)c1	none (no result: Marburg entry inh, Lassa entry inh)
COc1ccc(NC(=O)COC(=O)c2cc(S(=O)(=O)N3CCCC3)ccc2O)cc1	none (no result: Shiga toxin inh, CHX counter)
